# Assay results published in paper PMC7862700, “An all-to-all approach to the identification of sequence-specific readers for epigenetic DNA modifications on cytosine”.
# Tests used:
# Assay in all cases: DAPPL (digital affinity profiling via proximity ligation, sequencing); 10 mM Tris-HCl pH 7.5, 50 mM NaCl, 1 mM DTT, 4% glycerol, room temperature, 30 min; GST-TFs on glutathione beads, 16-mer random dsDNA library, 0.1% formaldehyde crosslink after washing; high values mean tight binding
# FLI1 = target: T1, FLI1 (Homo sapiens, UniProt Q01543 1-452); conditions: protein: recombinant; tags: N-terminal GST; dsDNA, one strand shown
# T1 sequence: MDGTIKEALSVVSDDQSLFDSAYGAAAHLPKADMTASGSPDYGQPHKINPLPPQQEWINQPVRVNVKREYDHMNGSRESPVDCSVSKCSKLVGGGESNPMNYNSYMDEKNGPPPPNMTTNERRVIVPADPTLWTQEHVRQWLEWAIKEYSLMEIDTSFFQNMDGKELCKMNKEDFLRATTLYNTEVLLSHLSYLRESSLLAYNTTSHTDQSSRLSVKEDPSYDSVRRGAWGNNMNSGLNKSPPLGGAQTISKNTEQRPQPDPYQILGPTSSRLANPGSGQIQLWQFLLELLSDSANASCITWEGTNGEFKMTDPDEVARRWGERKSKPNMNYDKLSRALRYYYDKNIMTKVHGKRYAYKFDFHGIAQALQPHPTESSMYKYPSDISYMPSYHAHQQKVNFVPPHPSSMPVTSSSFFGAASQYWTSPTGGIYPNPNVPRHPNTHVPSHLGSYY
# How it was run: (§1)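 Pools of DNA-barcoded human transcription factors, expressed in yeast as GST fusions on glutathione beads and combined with a tag-only sample, were incubated with 200 nmole of a 16-mer random double-stranded DNA library. Incubation took 30 min at room temperature in Tris/NaCl/DTT/glycerol buffer and was followed by washing, 0.1% formaldehyde crosslinking, proximity ligation (BsaI/T4 ligase, 1 h, 37 °C), PCR amplification and sequencing on an Illumina NextSeq500. Binding signal is the ratio of a hexamer's read frequency for a factor to its frequency for the tag-only sample.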
# ELK1 = target: T2, ELK1 (Homo sapiens, UniProt P19419 1-428); conditions: protein: recombinant; tags: N-terminal GST; dsDNA, one strand shown
# T2 sequence: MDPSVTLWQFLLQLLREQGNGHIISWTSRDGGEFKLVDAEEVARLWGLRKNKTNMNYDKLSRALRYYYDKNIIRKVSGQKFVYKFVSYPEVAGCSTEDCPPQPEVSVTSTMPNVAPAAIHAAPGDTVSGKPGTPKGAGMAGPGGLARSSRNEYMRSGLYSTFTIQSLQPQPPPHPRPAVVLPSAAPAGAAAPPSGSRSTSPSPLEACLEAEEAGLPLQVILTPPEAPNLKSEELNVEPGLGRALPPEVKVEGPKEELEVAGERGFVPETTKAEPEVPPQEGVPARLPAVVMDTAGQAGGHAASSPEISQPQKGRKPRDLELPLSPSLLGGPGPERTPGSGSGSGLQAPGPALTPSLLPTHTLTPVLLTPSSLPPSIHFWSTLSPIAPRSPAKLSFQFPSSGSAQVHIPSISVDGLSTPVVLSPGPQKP
# How it was run: as §1
# GABPA = target: T3, GABPA (Homo sapiens, UniProt Q06546 1-454); conditions: protein: recombinant; tags: N-terminal GST; dsDNA, one strand shown
# T3 sequence: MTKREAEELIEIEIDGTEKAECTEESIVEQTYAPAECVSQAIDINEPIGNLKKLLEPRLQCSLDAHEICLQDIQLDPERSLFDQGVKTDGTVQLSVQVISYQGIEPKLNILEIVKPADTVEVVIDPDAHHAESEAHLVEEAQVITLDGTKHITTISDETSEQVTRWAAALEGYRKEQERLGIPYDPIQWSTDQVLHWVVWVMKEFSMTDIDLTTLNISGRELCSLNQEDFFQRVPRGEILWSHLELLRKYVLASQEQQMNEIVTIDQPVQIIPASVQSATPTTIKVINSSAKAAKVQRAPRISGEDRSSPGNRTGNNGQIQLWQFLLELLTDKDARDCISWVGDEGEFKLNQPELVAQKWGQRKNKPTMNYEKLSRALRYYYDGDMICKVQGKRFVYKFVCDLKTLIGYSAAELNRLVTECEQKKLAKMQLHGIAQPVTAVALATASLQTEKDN
# How it was run: as §1
# ERG = target: T4, ERG (Homo sapiens, UniProt P11308 1-479); conditions: protein: recombinant; tags: N-terminal GST; dsDNA, one strand shown
# T4 sequence: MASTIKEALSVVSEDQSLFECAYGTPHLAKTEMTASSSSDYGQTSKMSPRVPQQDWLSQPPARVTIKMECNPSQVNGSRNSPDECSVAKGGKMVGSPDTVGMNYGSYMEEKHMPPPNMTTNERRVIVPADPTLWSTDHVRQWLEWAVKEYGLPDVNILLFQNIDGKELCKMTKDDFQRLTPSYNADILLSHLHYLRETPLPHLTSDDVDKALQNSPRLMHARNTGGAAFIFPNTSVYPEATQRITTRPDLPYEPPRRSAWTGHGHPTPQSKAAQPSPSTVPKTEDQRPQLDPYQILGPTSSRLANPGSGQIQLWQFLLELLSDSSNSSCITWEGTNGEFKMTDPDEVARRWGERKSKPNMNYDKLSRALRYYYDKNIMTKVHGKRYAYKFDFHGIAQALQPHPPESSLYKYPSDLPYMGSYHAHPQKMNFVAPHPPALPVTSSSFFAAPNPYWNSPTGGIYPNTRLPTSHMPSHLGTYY
# How it was run: as §1
# ELF1 = ELF1 (Homo sapiens, UniProt P32519 1-619); conditions: protein: recombinant; tags: N-terminal GST; dsDNA, one strand shown
# ELF1, sequence (P32519 whole entry): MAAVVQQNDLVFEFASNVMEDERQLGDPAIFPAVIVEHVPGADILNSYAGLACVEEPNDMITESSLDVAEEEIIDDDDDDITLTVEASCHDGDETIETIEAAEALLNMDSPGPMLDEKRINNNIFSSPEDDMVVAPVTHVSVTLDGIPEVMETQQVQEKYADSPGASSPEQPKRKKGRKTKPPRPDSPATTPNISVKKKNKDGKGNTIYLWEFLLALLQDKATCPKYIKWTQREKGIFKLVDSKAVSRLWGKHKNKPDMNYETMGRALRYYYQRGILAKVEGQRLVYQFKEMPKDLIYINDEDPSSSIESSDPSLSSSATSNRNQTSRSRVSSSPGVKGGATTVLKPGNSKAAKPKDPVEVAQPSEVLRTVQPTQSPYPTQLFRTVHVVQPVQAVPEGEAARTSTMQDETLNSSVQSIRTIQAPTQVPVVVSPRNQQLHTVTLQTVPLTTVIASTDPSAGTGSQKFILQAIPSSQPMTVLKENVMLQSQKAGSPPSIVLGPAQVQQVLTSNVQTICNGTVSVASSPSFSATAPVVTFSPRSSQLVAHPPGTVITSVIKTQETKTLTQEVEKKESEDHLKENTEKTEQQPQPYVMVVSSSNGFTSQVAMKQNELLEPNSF
# How it was run: as §1
# EHF = target: T5, EHF (Homo sapiens, UniProt Q9NZC4 1-300); conditions: protein: recombinant; tags: N-terminal GST; dsDNA, one strand shown
# T5 sequence: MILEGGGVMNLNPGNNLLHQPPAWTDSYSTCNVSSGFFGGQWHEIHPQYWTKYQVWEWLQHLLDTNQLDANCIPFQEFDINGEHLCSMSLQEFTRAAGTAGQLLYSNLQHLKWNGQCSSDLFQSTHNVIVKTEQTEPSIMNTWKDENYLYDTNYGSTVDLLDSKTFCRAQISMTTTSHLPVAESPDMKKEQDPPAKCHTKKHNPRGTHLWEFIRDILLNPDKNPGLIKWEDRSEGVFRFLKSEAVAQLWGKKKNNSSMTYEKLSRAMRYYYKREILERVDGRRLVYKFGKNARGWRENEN
# How it was run: as §1
# SPI1 = SPI1 (Homo sapiens, UniProt P17947 1-270); conditions: protein: recombinant; tags: N-terminal GST; dsDNA, one strand shown
# How it was run: as §1
# SPIB = SPIB (Homo sapiens, UniProt Q01892 1-262); conditions: protein: recombinant; tags: N-terminal GST; dsDNA, one strand shown
# SPIB, sequence (Q01892 whole entry): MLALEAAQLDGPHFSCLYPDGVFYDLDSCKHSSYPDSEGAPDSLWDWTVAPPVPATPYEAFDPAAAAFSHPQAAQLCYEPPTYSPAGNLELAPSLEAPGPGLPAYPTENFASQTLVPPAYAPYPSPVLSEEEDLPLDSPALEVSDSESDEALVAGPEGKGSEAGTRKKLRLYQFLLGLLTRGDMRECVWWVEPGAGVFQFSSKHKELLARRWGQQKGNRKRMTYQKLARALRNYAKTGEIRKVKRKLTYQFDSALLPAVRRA
# How it was run: as §1
# ELK3 = target: T6, ELK3 (Homo sapiens, UniProt P41970 1-407); conditions: protein: recombinant; tags: N-terminal GST; dsDNA, one strand shown
# T6 sequence: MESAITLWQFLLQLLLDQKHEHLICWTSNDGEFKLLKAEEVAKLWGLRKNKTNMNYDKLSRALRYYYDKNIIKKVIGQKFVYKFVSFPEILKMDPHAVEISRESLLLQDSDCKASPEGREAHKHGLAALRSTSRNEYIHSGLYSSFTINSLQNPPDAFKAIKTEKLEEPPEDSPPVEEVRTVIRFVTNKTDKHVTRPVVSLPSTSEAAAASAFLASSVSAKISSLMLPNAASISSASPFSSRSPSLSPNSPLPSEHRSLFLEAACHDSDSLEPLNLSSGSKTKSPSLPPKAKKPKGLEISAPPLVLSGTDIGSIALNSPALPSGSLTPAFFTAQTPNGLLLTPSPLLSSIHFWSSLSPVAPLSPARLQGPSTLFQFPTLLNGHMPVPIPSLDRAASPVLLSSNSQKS
# How it was run: as §1
# ETV5 = ETV5 (Homo sapiens, UniProt P41161 1-510); conditions: protein: recombinant; tags: N-terminal GST; dsDNA, one strand shown
# ETV5, sequence (P41161 whole entry): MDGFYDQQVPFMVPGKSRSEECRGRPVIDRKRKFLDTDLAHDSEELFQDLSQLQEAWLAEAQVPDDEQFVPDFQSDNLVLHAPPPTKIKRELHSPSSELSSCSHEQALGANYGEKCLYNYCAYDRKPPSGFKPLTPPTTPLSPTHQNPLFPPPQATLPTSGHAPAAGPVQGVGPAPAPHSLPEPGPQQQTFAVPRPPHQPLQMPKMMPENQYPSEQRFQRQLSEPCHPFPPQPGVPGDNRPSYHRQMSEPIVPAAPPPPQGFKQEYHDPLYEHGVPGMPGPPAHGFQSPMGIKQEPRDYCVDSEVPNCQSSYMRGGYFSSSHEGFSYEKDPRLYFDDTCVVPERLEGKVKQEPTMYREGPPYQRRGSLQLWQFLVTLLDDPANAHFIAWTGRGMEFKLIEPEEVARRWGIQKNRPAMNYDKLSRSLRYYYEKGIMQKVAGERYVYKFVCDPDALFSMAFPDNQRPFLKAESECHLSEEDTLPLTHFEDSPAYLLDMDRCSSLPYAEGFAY
# How it was run: as §1
# HSF1 = HSF1 (Homo sapiens, UniProt Q00613 1-529); conditions: protein: recombinant; tags: N-terminal GST; chain copies: 3; dsDNA, one strand shown
# HSF1, sequence (Q00613 whole entry): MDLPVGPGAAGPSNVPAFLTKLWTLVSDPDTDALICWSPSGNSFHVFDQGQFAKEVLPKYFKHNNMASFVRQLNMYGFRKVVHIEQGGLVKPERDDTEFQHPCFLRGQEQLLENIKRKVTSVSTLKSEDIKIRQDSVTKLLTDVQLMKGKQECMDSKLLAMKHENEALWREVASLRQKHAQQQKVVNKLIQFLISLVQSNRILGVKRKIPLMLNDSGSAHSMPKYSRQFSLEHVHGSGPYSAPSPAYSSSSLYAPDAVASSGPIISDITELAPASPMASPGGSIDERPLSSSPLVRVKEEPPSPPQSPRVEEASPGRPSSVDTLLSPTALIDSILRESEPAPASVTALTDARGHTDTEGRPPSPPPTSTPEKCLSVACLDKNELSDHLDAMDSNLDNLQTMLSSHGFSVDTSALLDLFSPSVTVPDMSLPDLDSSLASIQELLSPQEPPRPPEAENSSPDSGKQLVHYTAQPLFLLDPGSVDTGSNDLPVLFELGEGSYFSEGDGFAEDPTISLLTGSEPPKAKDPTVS
# How it was run: as §1
# SPIC = target: T7, SPIC (Homo sapiens, UniProt Q8N5J4 1-248); conditions: protein: recombinant; tags: N-terminal GST; dsDNA, one strand shown
# T7 sequence: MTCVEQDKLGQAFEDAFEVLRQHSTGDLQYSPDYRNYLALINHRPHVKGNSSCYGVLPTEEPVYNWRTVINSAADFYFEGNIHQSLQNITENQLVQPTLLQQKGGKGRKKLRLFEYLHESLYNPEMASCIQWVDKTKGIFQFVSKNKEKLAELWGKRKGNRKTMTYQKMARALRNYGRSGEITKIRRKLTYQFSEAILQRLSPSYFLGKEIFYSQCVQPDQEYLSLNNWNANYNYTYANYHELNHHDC
# How it was run: as §1
# ELF4 = ELF4 (Homo sapiens, UniProt Q99607 1-663); conditions: protein: recombinant; tags: N-terminal GST; dsDNA, one strand shown
# ELF4, sequence (Q99607 whole entry): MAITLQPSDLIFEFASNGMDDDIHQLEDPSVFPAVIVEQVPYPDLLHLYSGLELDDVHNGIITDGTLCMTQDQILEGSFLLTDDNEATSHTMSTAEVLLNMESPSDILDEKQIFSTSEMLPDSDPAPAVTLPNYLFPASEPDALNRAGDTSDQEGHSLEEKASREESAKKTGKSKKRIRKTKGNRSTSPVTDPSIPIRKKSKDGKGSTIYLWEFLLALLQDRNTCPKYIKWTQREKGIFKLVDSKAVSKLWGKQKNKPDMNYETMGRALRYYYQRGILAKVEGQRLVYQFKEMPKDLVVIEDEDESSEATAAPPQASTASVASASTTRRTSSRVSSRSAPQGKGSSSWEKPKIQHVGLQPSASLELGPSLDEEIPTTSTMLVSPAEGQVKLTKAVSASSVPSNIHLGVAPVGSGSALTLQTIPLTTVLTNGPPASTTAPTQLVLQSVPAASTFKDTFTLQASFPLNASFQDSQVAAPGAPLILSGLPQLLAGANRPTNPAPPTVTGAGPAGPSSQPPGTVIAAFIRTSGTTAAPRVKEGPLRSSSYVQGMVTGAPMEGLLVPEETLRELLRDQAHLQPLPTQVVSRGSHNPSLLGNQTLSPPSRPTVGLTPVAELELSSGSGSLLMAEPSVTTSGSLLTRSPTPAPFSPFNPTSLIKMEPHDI
# How it was run: as §1
# ELK4 = target: T8, ELK4 (Homo sapiens, UniProt P28324-2 1-405); conditions: protein: recombinant; tags: N-terminal GST; dsDNA, one strand shown
# T8 sequence: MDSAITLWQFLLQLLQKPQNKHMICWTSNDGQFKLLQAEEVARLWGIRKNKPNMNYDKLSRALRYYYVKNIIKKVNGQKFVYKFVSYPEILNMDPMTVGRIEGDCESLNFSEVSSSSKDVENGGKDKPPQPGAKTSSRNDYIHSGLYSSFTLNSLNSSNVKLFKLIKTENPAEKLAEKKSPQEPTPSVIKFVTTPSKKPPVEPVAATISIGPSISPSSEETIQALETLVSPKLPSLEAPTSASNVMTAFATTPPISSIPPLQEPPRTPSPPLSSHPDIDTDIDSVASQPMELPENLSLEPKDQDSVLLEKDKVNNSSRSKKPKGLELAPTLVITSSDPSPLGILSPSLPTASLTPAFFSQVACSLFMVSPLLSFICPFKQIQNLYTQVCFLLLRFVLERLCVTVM
# How it was run: as §1
# ETV2 = target: T9, ETV2 (Homo sapiens, UniProt O00321 1-342); conditions: protein: recombinant; tags: N-terminal GST; dsDNA, one strand shown
# T9 sequence: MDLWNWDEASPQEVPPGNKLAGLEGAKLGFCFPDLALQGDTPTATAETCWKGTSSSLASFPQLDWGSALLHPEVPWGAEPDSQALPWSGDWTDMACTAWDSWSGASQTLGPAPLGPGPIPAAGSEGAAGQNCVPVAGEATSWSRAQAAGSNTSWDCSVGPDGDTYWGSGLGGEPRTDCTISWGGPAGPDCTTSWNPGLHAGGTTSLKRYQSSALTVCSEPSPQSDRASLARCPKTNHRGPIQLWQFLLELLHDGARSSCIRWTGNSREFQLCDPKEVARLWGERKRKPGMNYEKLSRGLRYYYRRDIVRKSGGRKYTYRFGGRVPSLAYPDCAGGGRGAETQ
# How it was run: as §1
# ELF3 = target: T10, ELF3 (Homo sapiens, UniProt P78545 1-371); conditions: protein: recombinant; tags: N-terminal GST; dsDNA, one strand shown
# T10 sequence: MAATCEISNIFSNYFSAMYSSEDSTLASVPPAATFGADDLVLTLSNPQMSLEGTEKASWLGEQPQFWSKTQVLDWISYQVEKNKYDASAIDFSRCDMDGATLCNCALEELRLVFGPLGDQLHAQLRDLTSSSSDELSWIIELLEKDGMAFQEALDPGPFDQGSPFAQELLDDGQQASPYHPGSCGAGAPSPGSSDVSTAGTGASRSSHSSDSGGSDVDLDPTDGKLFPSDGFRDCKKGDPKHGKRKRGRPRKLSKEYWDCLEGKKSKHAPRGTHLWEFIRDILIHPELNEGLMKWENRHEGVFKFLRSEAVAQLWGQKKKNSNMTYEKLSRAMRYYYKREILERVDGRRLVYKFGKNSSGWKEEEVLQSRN
# How it was run: as §1
# CRX = CRX (Homo sapiens, UniProt O43186 1-299); conditions: protein: recombinant; tags: N-terminal GST; dsDNA, one strand shown
# CRX, sequence (O43186 whole entry): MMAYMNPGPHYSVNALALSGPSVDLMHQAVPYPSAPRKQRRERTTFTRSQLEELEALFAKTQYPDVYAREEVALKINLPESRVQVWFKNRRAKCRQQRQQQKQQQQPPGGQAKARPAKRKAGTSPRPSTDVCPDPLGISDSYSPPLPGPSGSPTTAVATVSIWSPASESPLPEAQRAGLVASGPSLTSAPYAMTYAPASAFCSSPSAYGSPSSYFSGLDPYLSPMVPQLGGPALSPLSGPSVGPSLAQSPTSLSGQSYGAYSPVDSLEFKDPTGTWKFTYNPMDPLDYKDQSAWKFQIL
# How it was run: as §1
# ETV1 = ETV1 (Homo sapiens, UniProt P50549 1-477); conditions: protein: recombinant; tags: N-terminal GST; dsDNA, one strand shown
# ETV1, sequence (P50549 whole entry): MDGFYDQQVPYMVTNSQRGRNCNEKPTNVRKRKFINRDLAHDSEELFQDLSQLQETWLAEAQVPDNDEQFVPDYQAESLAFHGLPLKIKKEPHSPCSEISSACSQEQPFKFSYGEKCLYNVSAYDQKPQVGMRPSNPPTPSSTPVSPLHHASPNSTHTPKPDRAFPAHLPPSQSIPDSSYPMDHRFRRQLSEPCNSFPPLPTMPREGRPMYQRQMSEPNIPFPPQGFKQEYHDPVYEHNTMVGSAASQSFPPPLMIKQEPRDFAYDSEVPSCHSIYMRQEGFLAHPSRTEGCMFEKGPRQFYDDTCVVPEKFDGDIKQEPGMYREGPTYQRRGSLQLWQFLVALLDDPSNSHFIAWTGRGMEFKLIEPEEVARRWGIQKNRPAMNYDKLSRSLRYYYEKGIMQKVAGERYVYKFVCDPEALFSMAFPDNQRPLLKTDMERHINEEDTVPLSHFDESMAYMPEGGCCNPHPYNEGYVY
# How it was run: as §1
sequence,measurement,setting,value
TAATGT,binding signal,FLI1,"1.15 fold enrichment (6-mer frequency, TF over GST control)"
same,binding signal,ELK1,"1.02 fold enrichment (6-mer frequency, TF over GST control)"
same,binding signal,GABPA,"1.08 fold enrichment (6-mer frequency, TF over GST control)"
same,binding signal,ERG,"1.09 fold enrichment (6-mer frequency, TF over GST control)"
same,binding signal,ELF1,"1.11 fold enrichment (6-mer frequency, TF over GST control)"
same,binding signal,EHF,"1.07 fold enrichment (6-mer frequency, TF over GST control)"
same,binding signal,SPI1,"1.06 fold enrichment (6-mer frequency, TF over GST control)"
same,binding signal,SPIB,"1.05 fold enrichment (6-mer frequency, TF over GST control)"
same,binding signal,ELK3,"1.09 fold enrichment (6-mer frequency, TF over GST control)"
same,binding signal,ETV5,"1.14 fold enrichment (6-mer frequency, TF over GST control)"
same,binding signal,HSF1,"1.19 fold enrichment (6-mer frequency, TF over GST control)"
same,binding signal,SPIC,"1.21 fold enrichment (6-mer frequency, TF over GST control)"
same,binding signal,ELF4,"1.11 fold enrichment (6-mer frequency, TF over GST control)"
same,binding signal,ELK4,"1.19 fold enrichment (6-mer frequency, TF over GST control)"
same,binding signal,ETV2,"1.08 fold enrichment (6-mer frequency, TF over GST control)"
same,binding signal,ELF3,"1.04 fold enrichment (6-mer frequency, TF over GST control)"
same,binding signal,CRX,"1.5 fold enrichment (6-mer frequency, TF over GST control)"
same,binding signal,ETV1,"1.16 fold enrichment (6-mer frequency, TF over GST control)"
